Screens from PubChem BioAssay.
SUMO Mot1 rescue – SUMOylation pathway inhibition by Mot1-301 growth rescue | actives 1% (n = 320,000) | S. cerevisiae Mot1-301 growth rescue, ATP luminescence, 38.5C; percent above DMSO median, 100 means doubled | growth rescue, % at 18.8 µM;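 active = every valid replicate shows activation above 250% relative to neutral control wells; inactive = the rest, any valid replicate at or below 250%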
ATG4B inh – ATG4B (human) cysteine protease inhibition | Q9Y4P1 | ATG4B cleavage of LC3-PLA2, NBD-HPC fluorescence, 1 h | inhibition, % at 8.33 µM | actives 0.51% (n = 340,000) | AID 504462; in the data active = inhibition above about 40%
Target sequence (Q9Y4P1 whole entry, looked up): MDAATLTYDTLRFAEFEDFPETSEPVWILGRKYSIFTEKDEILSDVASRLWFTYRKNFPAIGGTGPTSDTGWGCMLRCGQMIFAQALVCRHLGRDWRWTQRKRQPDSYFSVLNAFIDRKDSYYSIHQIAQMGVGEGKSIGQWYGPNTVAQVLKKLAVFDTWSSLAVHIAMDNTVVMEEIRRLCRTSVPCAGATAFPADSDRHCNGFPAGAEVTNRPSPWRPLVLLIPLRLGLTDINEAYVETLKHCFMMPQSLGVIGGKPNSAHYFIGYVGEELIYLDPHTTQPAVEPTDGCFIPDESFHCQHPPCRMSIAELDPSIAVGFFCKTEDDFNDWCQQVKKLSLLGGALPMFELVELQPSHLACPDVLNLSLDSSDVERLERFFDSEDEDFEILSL
AI-2 QS modul – modulators of Vibrio harveyi AI-2 quorum sensing system. activity change, % at 7.5 µM. actives 0.4% (n = 300,000). Vibrio harveyi JMH597 AI-2 luminescence/OD600 ratio, 9 h; stronger effect = lower value; strain lacks LuxN and CqsS sensors; 0 = neutral-control median. AID 2094; in the data active = activity change below about -75%, passing the limit was not always enough;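 also: luminescence divided by OD600 gain over 9 h not by final OD600 alone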
Efflux pump inh – inhibitors of Candida antifungal efflux pumps expressed in yeast; S. cerevisiae Candida pump triplex, Nile Red efflux; inhibition, % at 10 µM; actives 0.44% (n = 330,000);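 active = plate passing quality check with inhibition over a set limit, or well fluorescence over plate mean plus 4 SD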;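 also: Nile Red retained in pooled yeast measured as flow cytometry median fluorescence; higher means more Nile Red kept so more efflux inhibition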
V-ATPase pHluor – yeast V-ATPase proton transport regulation by pHLuorin | S. cerevisiae, pHLuorin cytosolic pH fluorescence | response, % at 10 µM | actives 0.37% (n = 350,000); in the data active = response mostly above about 7.3%, no sharp cut-off; inactive = mostly below about 5.4%; also: actives read high
Large screens that a line does not name were inactive. Most compounds without a hit are left out; they make up all but 2.5% or so of the library.

Cc1ccc(S(=O)(=O)NCC(=O)NCC(=O)OCC(=O)N2CC(=O)Nc3ccccc32)cc1C	none
CCc1nc2ccccc2c(=O)n1/N=C/c1ccc(OC)cc1	none
CN(CCCC(=O)O)c1ccc(N=Nc2ccc([N+](=O)[O-])cc2)cc1	none
COc1ccc(-c2c[n+]3c4n2CCCCC4=C(c2ccccc2)C3)cc1	none (no result: SUMO Mot1 rescue)
COc1ccc(N2C(=O)CS/C2=C\[N+](=O)[O-])cc1	none (no result: SUMO Mot1 rescue)
COc1cccc(C(=O)O/N=C(\N)Cc2ccc(Cl)cc2)c1	AI-2 QS modul -92.4
CC1CCN(S(=O)(=O)c2nnc(NC(=O)COc3ccccc3)s2)CC1	SUMO Mot1 rescue 292.5
O=C(Nc1ccccc1C(F)(F)F)N1CCC(N2CCCCC2)CC1	SUMO Mot1 rescue 295.6
O=C(CC1SC(N2CCCC2)=NC1=O)Nc1ccc(C(=O)N2CCN(c3cccc(Cl)c3)CC2)cc1 (stereo not given)	none
S=C1NC2(CCCC2)N=C1c1ccccc1	SUMO Mot1 rescue 490
NC(=O)c1c(NC(=O)c2ccccc2)sc2c1CCC2	none
O=c1c2ccccc2nc(SCc2nnc(-c3ccccc3Br)o2)n1-c1ccccc1	ATG4B inh 45.1
CC(C)[C@H](N)C(=O)NC[C@H](CC(=O)NC[C@H]1CC[C@H](C(=O)O)CC1)c1ccc(Cl)cc1	none
COc1ccc(OCC(=O)c2c(O)c3ccccc3oc2=O)cc1	V-ATPase pHluor 15.7
Cc1cc(O)c(NC(=O)c2ccc(Br)o2)cc1C	V-ATPase pHluor 14
O=C(O)c1cc(-c2ccccc2)nc2nc(N3CCCCC3)sc12	none (no result: ATG4B inh, V-ATPase pHluor)
O=C(O)c1ccccc1NS(=O)(=O)c1ccc(NN=Cc2ccccc2F)c([N+](=O)[O-])c1	none (no result: AI-2 QS modul)
Cc1ccc(CCC(=O)Nc2ccc(Br)cc2)o1	AI-2 QS modul -88.0
CC(C)OC(=O)n1c(=S)oc2ccccc21	none
COC(=O)/C(=N/Nc1ccccc1C)Sc1nnc(C(O)c2ccccc2)n1-c1ccccc1 (stereo not given)	none
CCn1c(SCC(=O)N2CCc3ccccc32)nc2c(c1=O)SC(C)C2 (stereo not given)	SUMO Mot1 rescue 343 (no result: V-ATPase pHluor)
CCC(C)(C)n1nnnc1C(c1ccc2ncccc2c1)N1CCN(c2ccc(O)cc2)CC1 (stereo not given)	none
Cc1ccc(C)c(NC(=O)C(NCC(C)(C)N2CCOCC2)c2ccccc2)c1 (stereo not given)	SUMO Mot1 rescue 767
NNC(=O)c1ccc(CSc2nc3ccccc3[nH]2)cc1	none
COc1ccc(NS(=O)(=O)c2ccc(C)c(NC(=O)NC3CCCCC3)c2)cc1	none
CCc1ccc(N(C(C)=O)C2C=CS(=O)(=O)C2)cc1 (stereo not given)	SUMO Mot1 rescue 531.3
CC(C)(C)C1CCC2(CC1)NC(=S)N(c1ccccc1)N2 (stereo not given)	SUMO Mot1 rescue 302
CC(=O)Nc1ccc(/C=N/NC(=S)NC(C)C)cc1	none
O=C(NCCC1=CCCCC1)C1CCN(C(=O)Cc2ccccc2)CC1	none
Cc1ccc(-n2ncc(C(=O)Nc3cc(Cl)ccc3C)c2C2CCNCC2)cc1C	V-ATPase pHluor 32
O=S(=O)(c1ccc(NC(=S)NCc2ccco2)cc1)N1CCCCC1	AI-2 QS modul -88.0
COc1ccc(C(=O)COC(=O)CCN=C2NS(=O)(=O)c3ccccc32)c(OC)c1	none
O=C(c1ccncc1)N1CCN(C2CCC(c3ccccc3)CC2)CC1 (stereo not given)	SUMO Mot1 rescue 305.2
O=C(Nc1ccc(Nc2ccccc2)cc1)c1ccc(Br)o1	AI-2 QS modul -92
Cc1cccc(C)c1NC(=O)CN(C)C(=O)c1cc([N+](=O)[O-])ccc1N1CCOCC1	none
N#Cc1ccc(CN2CCN(C(=O)CN3C(=O)NC4(CCCC4)C3=O)CC2)cc1	none (no result: SUMO Mot1 rescue, AI-2 QS modul, Efflux pump inh)
Cc1ccc2[nH]c(C(F)(F)F)cc(=O)c2c1	SUMO Mot1 rescue 342.5
O=c1cc(-c2c(F)c(F)c(F)c(F)c2F)oc2c(F)c(F)c(F)c(F)c12	AI-2 QS modul -78 (no result: ATG4B inh, V-ATPase pHluor)
O=C(N/N=C\c1ccc([N+](=O)[O-])s1)C1COc2ccccc2O1 (stereo not given)	AI-2 QS modul -86
CN1CCN(S(=O)(=O)c2cccc(C(=O)NC3CCCC3)c2)CC1	V-ATPase pHluor 23
COC(=O)CSC1=NS(=O)(=O)c2ccccc21	V-ATPase pHluor 11
